Our source for the sensor-assay potency score (higher = more potent) values is the OligoGym collection.
Note: reference of the scale not given here.

This assay deals with ATOX1. Description: pooled miR-30 sensor sort-seq; sequence = guide strand. To be noted: shRNA.
In the case of TTTCTTCAGGGTTGCAAGCAGA, the sensor-assay potency score (higher = more potent) was -1.16. TGTCATACTTAACTCCTCCAAG: the sensor-assay potency score (higher = more potent) is -0.838. In turn, TTCAGGGTTGCAAGCAGAGTGT yielded a sensor-assay potency score (higher = more potent) of -1.04.

For the sequence ATACTTAACTCCTCCAAGCTTA, the sensor-assay potency score (higher = more potent) was -0.272.

Take TTGTTGGGCAGGTCAATGTCAT: the sensor-assay potency score (higher = more potent) was -0.613.

TCAATGCAGACCTTCTTGTTGG returned a sensor-assay potency score (higher = more potent) of -0.56. For ATGTCATACTTAACTCCTCCAA, the sensor-assay potency score (higher = more potent) is -0.956. Take TACTTAACTCCTCCAAGCTTAT: the sensor-assay potency score (higher = more potent) is -1.31. AAGCAGAGTGTCCATGCTGTGC yielded a sensor-assay potency score (higher = more potent) of -1.19. Sequence TTCAGCACAGCCTCCACAGGTC displayed a sensor-assay potency score (higher = more potent) of -0.0676.

In turn, TCAGATTCAATGCAGACCTTCT returned a sensor-assay potency score (higher = more potent) of -0.2. TCCAAGCTTATTGAGGACCCGA displayed a sensor-assay potency score (higher = more potent) of -0.663. In the case of AGTCTTTCCTGTTTTCTTCAGG, the sensor-assay potency score (higher = more potent) is -1.75. The sequence TTCAATGCAGACCTTCTTGTTG had a sensor-assay potency score (higher = more potent) of -0.466.

As for TATTGAGGACCCGAGAGACAGC, the sensor-assay potency score (higher = more potent) is -1.44. The sequence TAGGAAACAGTCTTTCCTGTTT returned a sensor-assay potency score (higher = more potent) of -0.521. Regarding TTTCCTGTTTTCTTCAGGGTTG, the sensor-assay potency score (higher = more potent) is -0.588. AATGCAGACCTTCTTGTTGGGC: the sensor-assay potency score (higher = more potent) was -0.556. Next, AACTCCTCCAAGCTTATTGAGG: -1.32; TTCCTGTTTTCTTCAGGGTTGC: -0.392.

On to TCAATGTCATACTTAACTCCTC, for which the sensor-assay potency score (higher = more potent) is -0.482. With TAACTCCTCCAAGCTTATTGAG, the sensor-assay potency score (higher = more potent) was -1.42.

For TTTTCTTCAGGGTTGCAAGCAG, the sensor-assay potency score (higher = more potent) came out at 0.404. Next, TTCTTCAGGGTTGCAAGCAGAG: -0.987.
